A short description of experiment [1]: qHTS assay for small molecule agonists of the p53 signaling pathway (AID 651631; calls by dose curve; further: nearly all actives have a fitted effect of over 15% in size). The method in brief:
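Read-out is beta-lactamase FRET fluorescence measured 2 h after substrate addition at room temperature, in HCT-116 cells with a p53 response element-driven reporter exposed to compounds for 16 h at 37 °C.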
Background: Quantitative high-throughput screening tests each substance at several concentrations.

Experiment [2] in a line: qHTS assay for small molecules that induce genotoxicity in human embryonic kidney cells expressing luciferase-tagged ATAD5 (AID 651632). Further: nearly all actives have a fitted effect of over 15% in size. Put shortly:
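Luminescence read-out: after 16 hr compound exposure at 37C, ATAD5-luciferase HEK293T cells received Amplite, 30 min RT, then CCD imaging. A rise in signal marks genotoxic stress.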

Experiment [3] in a line: qHTS assay for small molecule agonists of the p53 signaling pathway - cell viability (AID 651633; calls by dose curve;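 further: p53RE-bla HCT reporter cells with a stable beta-lactamase p53 reporter; series mostly up to about 83 µM; nearly all actives have a fitted effect of over 30% in size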). The method in brief:
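p53RE-bla cells, seeded at 4,000 per well and rested 5 h at 37 C/5% CO2, received compounds in DMSO for 16 h at 37 C. CellTiter-Glo was then added, and luminescence was read after 30 min at room temperature to gauge cytotoxicity.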

The nature of experiment [4]: qHTS assay for small molecules that induce genotoxicity in human embryonic kidney cells expressing luciferase-tagged ATAD5 - cell viability (AID 651634; calls by dose curve; further: nearly all actives have a fitted effect of over 25% in size). The method in brief: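 HEK293T ATAD5-luc cells, 2,000/well; compound 15.5 hr, 37C/5% CO2; CellTiter-Fluor 30 min, 37C; fluorescence read.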
Experiment [5] in a line: qHTS assay for small molecule disruptors of the mitochondrial membrane potential - cell viability (AID 720634; calls by dose curve;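 further: human HepG2 liver cancer cells; series mostly up to about 83 µM; nearly all actives have a fitted effect of over 20% in size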). Put shortly:
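Luminescence from CellTiter-Glo (ATP content) gave viability in HepG2 cells, read in the same wells as the MMP dye assay after 1 hr compound exposure at 37 C.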

Experiment [6] is described as follows: qHTS assay to test for compound auto fluorescence at 590 nm (red) in HepG2 cells (AID 720674). The method in brief: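 Rose Bengal sodium served as the red fluorophore standard. HepG2 monolayers (overnight attachment, MEM with 10% FBS) were exposed to test compounds for 1 hr at 37 C and read at Ex 540/Em 590 nm.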
A short description of experiment [7]: qHTS assay to test for compound auto fluorescence at 535 nm (green) in HepG2 cells (AID 720675).
Experiment [8] can be described thus: qHTS assay to test for compound auto fluorescence at 460 nm (blue) in HEK293 cells (AID 720678). Put shortly:
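Blue read-out at excitation 405 nm and emission 460 nm follows overnight compound exposure of HEK293 cells at 37C in 5% CO2. Activity is given as auto fluorescence equivalency to triamterene.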

Experiment [9] can be described thus: qHTS assay to test for compound auto fluorescence at 590 nm (red) in HEK293 cells (AID 720679). Put shortly: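 Red channel, Ex/Em 540/590nm; signal expressed as equivalency to Rose Bengal sodium. HEK293, 2,000 cells/well, 10% dialyzed FBS; 23 nL compound pinned after 4-5 hr attachment; overnight 37C/5% CO2 before reading.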
A short description of experiment [10]: qHTS assay to test for compound auto fluorescence at 535 nm (green) in HEK293 cells (AID 720680).
Experiment [11] can be described thus: qHTS assay to test for compound auto fluorescence at 460 nm (blue) in HEK293 cell free culture (AID 720681). Put shortly: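 Test compounds were pinned into cell-free culture medium (DMEM with 10% FBS) and fluorescence was read directly at Ex/Em 405/460 nm. Signals were expressed as fluorescence equivalents of triamterene, with DMSO vehicle as control.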
A short description of experiment [12]: qHTS assay to test for compound auto fluorescence at 535 nm (green) in HEK293 cell free culture (AID 720682). The method in brief: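 Fluorescein serves as the green reference fluorophore; each compound's intrinsic emission at 535 nm (excitation 485 nm) is reported as an equivalent amount of that dye, measured in serum-containing DMEM without cells.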
Experiment [13] is described as follows: qHTS assay to test for compound auto fluorescence at 590 nm (red) in HEK293 cell free culture (AID 720683). Put shortly:
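Tox21 10K library compounds were pinned into cell-free DMEM with 10% FBS and fluorescence was read at excitation 540 nm. Activity is expressed as Rose Bengal sodium equivalency.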

A short description of experiment [14]: qHTS assay to test for compound auto fluorescence at 590 nm (red) in HepG2 cell free culture (AID 720684). The method in brief:
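Ex 540 / Em 590 nm read of compound in cell-free MEM (10% FBS). Rose Bengal sodium reference.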

Experiment [15] in a line: qHTS assay to test for compound auto fluorescence at 460 nm (blue) in HepG2 cell free culture (AID 720685). Put shortly: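 Cell-free plates of MEM plus 10% FBS received 23 nL compound or DMSO vehicle; blue-channel (405/460 nm) intensity scored against triamterene as reference fluorophore.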
A short description of experiment [16]: qHTS assay to test for compound auto fluorescence at 535 nm (green) in HepG2 cell free culture (AID 720686).
Experiment [17] in a line: qHTS assay to test for compound auto fluorescence at 460 nm (blue) in HepG2 cells (AID 720687). The method in brief: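 Cells (2,000/well in MEM with 10% FBS) attached overnight at 37 C, then were exposed to compound or DMSO for 1 hr at 37 C, 5% CO2. Fluorescence read at Ex/Em 405/460 nm, expressed as triamterene-equivalent signal.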
Experiment [18] deals with Glucocorticoid receptor (Homo sapiens) (UniProt P04150). In words: qHTS assay to identify small molecule antagonists of the glucocorticoid receptor (GR) signaling pathway (AID 720692; active means well fitted inhibition curve with a large enough effect in the signal ratio in the repeat runs, not every such curve was filed as active; the % refers to the signal ratio). Put shortly: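 Read-out: beta-lactamase FRET substrate fluorescence, 2 h at room temperature, in HeLa cells stably carrying a GRE-driven bla reporter. Compounds were co-incubated with 5 nM dexamethasone agonist (final) for 18 h at 37 C.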

Experiment [19] is described as follows: qHTS assay for small molecule disruptors of the mitochondrial membrane potential (AID 720635). Further: potency means the concentration at half of the fitted maximal effect. Put shortly:
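HepG2 cells (2,000/well) attached overnight at 37C, then took compound for 1 hr at 37C, 5% CO2. Mito-MPS dye was added for 30 min; fluorescence was read at 490/535 nm (monomers) and 540/590 nm (aggregates).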

Experiment [20] deals with Glucocorticoid receptor (Homo sapiens) (UniProt P04150). In words: qHTS assay to identify small molecule agonists of the glucocorticoid receptor (GR) signaling pathway (AID 720691; active means well fitted activation curve with a large enough effect in the signal ratio in the repeat runs, not every such curve was filed as active; the % refers to the signal ratio). Put shortly:
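HeLa GR-bla reporter line; cells pre-incubated 4 h, compound in DMSO 18 h at 37 C; LiveBLAzer B/G FRET substrate 2 h RT; fluorescence intensity read-out.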

Unmarked numbers belong to inactive results. Inconclusive results are not listed. Calls of active or inactive are those of the source. Unless noted, the call rests on the fitted dose curve; in most records, active means well fitted curve in the direction sought with a large enough effect in the repeat runs; inconclusive means weak or mixed curves; inactive means no such curve, though single readings can be large; an effect the other way counts as inactive or inconclusive.

Chain of Glucocorticoid receptor (Homo sapiens) (P04150 whole entry, looked up): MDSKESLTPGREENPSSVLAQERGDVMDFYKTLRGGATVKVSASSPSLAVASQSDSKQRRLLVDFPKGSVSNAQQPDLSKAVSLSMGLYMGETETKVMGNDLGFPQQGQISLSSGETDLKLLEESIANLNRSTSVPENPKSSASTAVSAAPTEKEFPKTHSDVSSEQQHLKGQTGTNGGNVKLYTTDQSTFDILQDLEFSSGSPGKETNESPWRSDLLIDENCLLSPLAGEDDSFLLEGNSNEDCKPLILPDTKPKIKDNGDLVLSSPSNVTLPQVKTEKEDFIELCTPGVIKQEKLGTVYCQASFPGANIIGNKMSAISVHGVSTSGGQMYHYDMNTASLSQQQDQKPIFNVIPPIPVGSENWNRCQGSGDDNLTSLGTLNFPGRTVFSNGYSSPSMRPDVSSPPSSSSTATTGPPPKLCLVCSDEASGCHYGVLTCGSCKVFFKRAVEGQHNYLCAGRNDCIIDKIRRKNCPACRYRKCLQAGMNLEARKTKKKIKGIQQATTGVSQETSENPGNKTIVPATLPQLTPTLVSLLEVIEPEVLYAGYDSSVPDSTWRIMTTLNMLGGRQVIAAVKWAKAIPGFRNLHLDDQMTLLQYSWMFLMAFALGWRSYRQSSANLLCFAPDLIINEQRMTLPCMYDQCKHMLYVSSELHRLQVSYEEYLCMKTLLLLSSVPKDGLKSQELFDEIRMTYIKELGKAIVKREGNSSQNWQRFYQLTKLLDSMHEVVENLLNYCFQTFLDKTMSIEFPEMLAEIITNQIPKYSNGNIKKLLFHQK

Regarding `OC[C@H]1O[C@@H](O[C@H]2[C@H](O)[C@@H](O)[C@H](O)O[C@@H]2CO)[C@H](O)[C@@H](O)[C@H]1O`, the Potency result in experiment [1], in [2], in experiment [3], in experiment [4], in experiment [5] and in experiment [18] was “inactive” throughout. The outcome in [6], in [7], in experiment [8], in experiment [9], in experiment [10] and in experiment [11] was inactive. Besides, the outcome in experiment [12], in experiment [13], in [14], in experiment [15], in experiment [16] and in experiment [17] was inactive.

In the case of `CCCc1c2oc(C(=O)O)cc(=O)c2cc2c(=O)cc(C(=O)O)n(CC)c12`, the Potency entry in experiment [1], in [2], in experiment [3], in experiment [4], in experiment [5] and in [19] was “inactive” each time. For the same compound, the Potency entry in experiment [20] and in [18] was “inactive” in each case. Also, the result in [6], in experiment [7], in [8], in experiment [9], in experiment [10] and in [11] was inactive. Moreover, the compound was classed as inactive in [12], in experiment [13], in experiment [15], in experiment [16] and in experiment [17].

As for `CCCCCCCCCC/C=C/C#N`, the Potency result in experiment [1], in experiment [2], in [3], in experiment [4], in [5] and in experiment [19] was “inactive” throughout. Besides, the outcome in experiment [6], in experiment [7], in experiment [8], in [10], in experiment [12] and in [13] was inactive. Moreover, the compound was classed as inactive in experiment [14], in experiment [15], in [16] and in [17].

On to `C[C@@H](N)C(=O)O`, for which the Potency entry in experiment [1], in [2], in experiment [3], in experiment [4], in experiment [5] and in experiment [20] was “inactive” throughout. The Potency result in experiment [18] is “inactive”. In addition, the result in experiment [6], in experiment [7], in experiment [8], in experiment [9], in experiment [10] and in experiment [11] was inactive. Further, the outcome in [12], in experiment [13], in experiment [14], in [15], in experiment [16] and in [17] was inactive.

Turning to `Cc1ncc(CO)c(CN)c1O`, the Potency entry in [1], in experiment [2], in [3], in experiment [4] and in experiment [5] was “inactive” in each case. The compound was classed as inactive in experiment [6], in experiment [7], in [9], in experiment [10], in [11] and in [12]. Also, the compound was classed as inactive in experiment [13], in [14], in [15], in [16] and in experiment [17].

On to `CC(C)(CO)[C@@H](O)C(=O)NCCC(=O)O`, for which the Potency result in experiment [1], in experiment [2], in experiment [3], in [4], in experiment [5] and in experiment [19] was “inactive” throughout. The call in experiment [6], in experiment [7], in experiment [10], in experiment [11], in experiment [12] and in experiment [13] was inactive. Further, the compound was called inactive in experiment [15] and in experiment [16].

On to `CCOC(=O)C(Br)c1ccccc1` (stereo unspecified), for which the Potency entry in experiment [1], in [2], in experiment [3], in [4], in experiment [5] and in experiment [19] was “inactive” each time. For the same compound, the compound was classed as inactive in experiment [6], in [7], in [8], in [9], in experiment [10] and in experiment [12]. The compound was called inactive in experiment [14], in experiment [15], in experiment [16] and in experiment [17].

For `Oc1ccccc1C=NCc1ccccc1`, the Potency entry in experiment [1], in [2], in [3], in experiment [4], in experiment [5] and in [18] was “inactive” each time. Moreover, the Potency in experiment [19] is 21.1 µM (active). Besides, the call in experiment [6], in experiment [7], in experiment [8], in experiment [9], in experiment [10] and in [11] was inactive. Moreover, the compound was classed as inactive in experiment [12], in experiment [13], in experiment [15], in [16] and in experiment [17].
